Test results published in PubChem BioAssay.
For some assays here: Results with a measured potency or affinity are listed apart. The source made the active and inactive calls. Unless noted, the rule behind the calls is not given here.

Assays:
[1] = antimalarial activity against Dd2 strain (AID 2302;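 active = growth inhibition above 50% at the single 2 µM test dose, taken to imply half-maximal potency below 2 µM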;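 note: 0% = DMSO untreated growth and 100% = chloroquine plus artemisinin killed control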); conditions: P. falciparum Dd2 in RBCs, LDH growth readout, 72 h; at 2 µM; hits give high values
[2] = human hepatoma cell viability loss – ATP luminescence, cytotoxicity control for P. falciparum antimalarial project, primary screen (AID 2303;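 active = inhibition above 50%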;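 note: 0% = DMSO wells and 100% = digitonin-killed cells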); conditions: HepG2 viability, 24-48 h, at 10 µM, hits give high values
[3] = target: L-lactate dehydrogenase (Plasmodium falciparum (isolate CDC / Honduras)) (UniProt Q27743); assay: PfLDH activity inhibition – cell lysate, 3D7 strain, counter-screen for P. falciparum growth inhibition project (AID 2304);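 note: 0% = vehicle and 100% = reference inhibitor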; conditions: P. falciparum 3D7 crude extract, LDH APAD/NBT absorbance; at 2 µM; hits give high values
[4] = inhibition of 3D7 malaria parasite growth – strain 3D7 (AID 2306);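 note: 0% = DMSO wells and 100% = chloroquine plus artemisinin control wells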; conditions: P. falciparum 3D7 erythrocytic growth, LDH absorbance, 72 h; at 2 µM; hits give high values
[5] = target: Calcium-dependent protein kinase 1 (Plasmodium falciparum (isolate 3D7)) (UniProt P62344); assay: PfCDPK1 kinase inhibitors, biochemical, TCAMS library (AID 1159585; cut-off not given, nearly all actives have IC50 up to about 0.98 µM;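 note: inhibitors leave more ATP so luminescence rises with inhibition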); conditions: recombinant PfCDPK1, Kinase-Glo ATP depletion luminescence
[6] = target: Plasmodium falciparum protein kinase 6 (PK6, PF3D7_1337100) (UniProt Q8IDW1); assay: PfPK6 kinase inhibitors, biochemical, TCAMS library (AID 1159586); conditions: recombinant PfPK6, Kinase-Glo ATP depletion luminescence
[7] = target: Protein kinase 7 (PK7), Plasmodium falciparum 3D7 (PF3D7_0213400) (UniProt Q7YTF7); assay: inhibition of Plasmodium PK7 catalytic activity – biochemical, TCAMS antimalarial set, Kinase-Glo luminescence (AID 1159587); conditions: recombinant PfPK7, Kinase-Glo ATP depletion luminescence
[8] = target: Calcium-dependent protein kinase 4 (Plasmodium falciparum (isolate 3D7)) (UniProt Q8IBS5); assay: PfCDPK4 kinase inhibitors, biochemical, TCAMS library (AID 1159588; cut-off not given, nearly all actives have IC50 up to about 0.91 µM); conditions: recombinant PfCDPK4, Kinase-Glo ATP depletion luminescence
Calcium-dependent protein kinase 4 (Plasmodium falciparum (isolate 3D7)), sequence (Q8IBS5 whole entry, looked up): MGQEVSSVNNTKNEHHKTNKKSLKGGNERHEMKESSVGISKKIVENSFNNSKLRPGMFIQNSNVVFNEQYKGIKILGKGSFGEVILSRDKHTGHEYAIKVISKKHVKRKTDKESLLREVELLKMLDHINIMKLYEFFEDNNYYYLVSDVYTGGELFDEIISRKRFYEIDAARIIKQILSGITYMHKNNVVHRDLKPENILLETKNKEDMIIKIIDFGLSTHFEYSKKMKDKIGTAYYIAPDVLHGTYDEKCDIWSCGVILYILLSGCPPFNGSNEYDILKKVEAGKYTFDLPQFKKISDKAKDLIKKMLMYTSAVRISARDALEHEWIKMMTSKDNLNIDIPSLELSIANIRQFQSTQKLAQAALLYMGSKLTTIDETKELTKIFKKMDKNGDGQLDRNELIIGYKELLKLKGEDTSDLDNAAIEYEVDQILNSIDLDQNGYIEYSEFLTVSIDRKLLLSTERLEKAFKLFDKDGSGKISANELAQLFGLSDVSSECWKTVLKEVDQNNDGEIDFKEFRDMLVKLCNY

Protein kinase 7 (PK7), Plasmodium falciparum 3D7 (PF3D7_0213400), sequence (Q7YTF7 1-343): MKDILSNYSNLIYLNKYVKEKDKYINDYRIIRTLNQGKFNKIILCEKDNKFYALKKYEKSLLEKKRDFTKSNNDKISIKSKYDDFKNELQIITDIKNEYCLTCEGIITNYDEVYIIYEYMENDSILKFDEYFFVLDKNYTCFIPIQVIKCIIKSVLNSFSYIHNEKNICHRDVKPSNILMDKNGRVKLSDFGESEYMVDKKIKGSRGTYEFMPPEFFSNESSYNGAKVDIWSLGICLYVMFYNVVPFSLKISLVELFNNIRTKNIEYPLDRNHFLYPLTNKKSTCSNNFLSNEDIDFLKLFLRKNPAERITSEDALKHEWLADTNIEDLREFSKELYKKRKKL
L-lactate dehydrogenase (Plasmodium falciparum (isolate CDC / Honduras)), sequence (Q27743 whole entry, looked up): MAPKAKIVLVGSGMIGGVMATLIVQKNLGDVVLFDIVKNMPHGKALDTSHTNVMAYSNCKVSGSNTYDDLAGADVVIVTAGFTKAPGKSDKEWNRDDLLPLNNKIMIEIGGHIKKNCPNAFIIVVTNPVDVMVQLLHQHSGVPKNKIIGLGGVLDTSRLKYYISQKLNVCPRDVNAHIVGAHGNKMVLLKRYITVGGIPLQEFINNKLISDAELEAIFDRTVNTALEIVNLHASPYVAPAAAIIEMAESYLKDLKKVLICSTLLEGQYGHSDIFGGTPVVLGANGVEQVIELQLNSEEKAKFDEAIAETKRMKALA
Plasmodium falciparum protein kinase 6 (PK6, PF3D7_1337100), sequence (Q8IDW1 1-305): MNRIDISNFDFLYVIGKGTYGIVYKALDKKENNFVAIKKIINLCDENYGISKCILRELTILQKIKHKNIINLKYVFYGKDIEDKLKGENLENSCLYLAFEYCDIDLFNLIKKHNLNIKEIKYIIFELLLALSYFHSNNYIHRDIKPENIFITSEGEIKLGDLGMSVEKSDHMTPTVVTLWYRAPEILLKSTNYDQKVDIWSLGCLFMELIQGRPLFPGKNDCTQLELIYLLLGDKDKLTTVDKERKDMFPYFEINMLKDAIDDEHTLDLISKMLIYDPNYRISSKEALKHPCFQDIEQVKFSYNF
Calcium-dependent protein kinase 1 (Plasmodium falciparum (isolate 3D7)), sequence (P62344 whole entry, looked up): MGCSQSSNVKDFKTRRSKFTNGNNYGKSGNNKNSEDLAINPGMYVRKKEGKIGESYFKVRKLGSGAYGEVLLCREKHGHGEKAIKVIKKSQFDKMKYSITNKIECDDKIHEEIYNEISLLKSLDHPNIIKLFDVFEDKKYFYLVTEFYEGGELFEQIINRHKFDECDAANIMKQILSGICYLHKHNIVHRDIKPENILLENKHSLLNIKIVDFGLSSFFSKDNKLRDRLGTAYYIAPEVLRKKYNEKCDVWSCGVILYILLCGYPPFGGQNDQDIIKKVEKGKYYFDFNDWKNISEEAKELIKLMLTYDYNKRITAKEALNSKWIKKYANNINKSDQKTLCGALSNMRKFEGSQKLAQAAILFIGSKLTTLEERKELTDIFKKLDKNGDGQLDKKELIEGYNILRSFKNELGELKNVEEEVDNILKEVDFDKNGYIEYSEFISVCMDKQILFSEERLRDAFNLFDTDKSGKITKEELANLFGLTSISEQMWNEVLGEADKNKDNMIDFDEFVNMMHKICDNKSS

Oc1ccc(CN2CC[C@@H](N3CCN(CCc4ccccc4)CC3)[C@H](O)C2)cc1Cl
inactive: inhibition [2] 0% | inhibition [3] 2% | outcome [5] | outcome [6] | outcome [7] | outcome [8]
active: growth inhibition [1] 77% | growth inhibition [4] 100%

C[C@H](Cc1ccc(OCCNC[C@H](O)c2cccc(Cl)c2)cc1)NC[C@H](O)c1ccc(Cl)c(Cl)c1
active: growth inhibition [1] 64% | inhibition [2] 69% | growth inhibition [4] 83%
inactive: inhibition [3] 4% | outcome [5] | outcome [6] | outcome [7] | outcome [8]

CC1CCCN(c2ccc(NC(=O)c3cccs3)cc2[N+](=O)[O-])C1 (stereo not given)
inactive: inhibition [2] 14% | inhibition [3] -2% | outcome [5] | outcome [6] | outcome [7] | outcome [8]
active: growth inhibition [1] 96% | growth inhibition [4] 96%

O=C(c1cccc(-c2ccc(-c3nc4ccc(C(F)(F)F)cc4[nH]3)cc2)c1)N1CCCCC1CN1CCC(O)C1 (stereo not given)
active: growth inhibition [1] 101% | growth inhibition [4] 92%
inactive: inhibition [2] 19% | inhibition [3] 4% | outcome [5] | outcome [6] | outcome [7] | outcome [8]

Cc1cccc(C(=O)Nc2ccnc(N3CCC(N(C)Cc4cccc(O)c4)CC3)c2)c1
active: growth inhibition [4] 95%
inactive: growth inhibition [1] 41% | inhibition [2] 7% | inhibition [3] -1% | outcome [5] | outcome [6] | outcome [7] | outcome [8]

CCN(CC)CCN(Cc1ccc(-c2ccc(C(F)(F)F)cc2)cc1)C(=O)Cn1cc(CCCc2cccc(F)c2F)c(=O)c2ccccc21
inactive: growth inhibition [1] 20% | inhibition [2] 13% | inhibition [3] -4% | outcome [5] | outcome [6] | outcome [7] | outcome [8]
active: growth inhibition [4] 89%

O=C(Cc1ccccc1)NC(c1ccccc1)c1ccc2cccnc2c1O (stereo not given)
inactive: inhibition [2] 49% | inhibition [3] 3% | outcome [5] | outcome [6] | outcome [7] | outcome [8]
active: growth inhibition [1] 61% | growth inhibition [4] 89%

Cc1ccc(CN2CCCCC(NC(=O)c3cc4ccccc4s3)C2)cc1 (stereo not given)
active: growth inhibition [4] 94%
inactive: growth inhibition [1] 8% | inhibition [2] 9% | inhibition [3] -1% | outcome [5] | outcome [6] | outcome [7] | outcome [8]

CC(C#N)Cc1ccc(-c2cnc(N)c3cc(-c4ccnc(N)n4)ccc23)cc1 (stereo not given)
inactive: inhibition [3] 0% | outcome [5] | outcome [6] | outcome [7] | outcome [8]
active: growth inhibition [1] 62% | inhibition [2] 56% | growth inhibition [4] 96%

O=C(Nc1ccccc1Cl)N(Cc1cc(Cl)cc(Cl)c1)CC(O)COc1ccc(Cl)c(F)c1 (stereo not given)
active: growth inhibition [4] 93%
inactive: growth inhibition [1] 17% | inhibition [2] 0% | inhibition [3] 4% | outcome [5] | outcome [6] | outcome [7] | outcome [8]

CCC1CN2CCc3cc(OC)c(OC)cc3C2CC1CC1NCCc2cc(OC)c(OC)cc21 (stereo not given)
active: growth inhibition [1] 98% | growth inhibition [4] 103%
inactive: inhibition [2] 42% | inhibition [3] -3% | outcome [5] | outcome [6] | outcome [7] | outcome [8]

CC(Oc1cc(-n2cnc3ccc(NC(=O)CCN4CCCCC4)cc32)sc1C(N)=O)c1ccccc1Cl (stereo not given)
active: growth inhibition [1] 98% | inhibition [2] 95% | growth inhibition [4] 99%
inactive: inhibition [3] 1% | outcome [5] | outcome [6] | outcome [7] | outcome [8]

O=C(NCc1ccccc1)c1nn(CCCN2CCC(N3CCCC3)CC2)cc1-c1ccc(Cl)c(Cl)c1
active: growth inhibition [1] 89% | growth inhibition [4] 103%
inactive: inhibition [2] 29% | inhibition [3] 0% | outcome [5] | outcome [6] | outcome [7] | outcome [8]

Clc1ccc(OCc2ccccc2)c(-c2nc(-c3nc4ncc(Br)cc4[nH]3)cs2)c1
inactive: inhibition [2] -7% | inhibition [3] -2% | outcome [5] | outcome [6] | outcome [7] | outcome [8]
active: growth inhibition [1] 77% | growth inhibition [4] 101%

CC(C)N(Cc1cnc2nc(N)nc(N)c2n1)c1ccc(Cl)c(Cl)c1
inactive: inhibition [3] -3% | outcome [5] | outcome [6] | outcome [7] | outcome [8]
active: growth inhibition [1] 98% | inhibition [2] 63% | growth inhibition [4] 101%

Fc1ccc2nccc(NN=CC=Cc3ccccc3)c2c1
active: growth inhibition [1] 77% | growth inhibition [4] 96%
inactive: inhibition [2] 29% | inhibition [3] -2% | outcome [5] | outcome [6] | outcome [7] | outcome [8]

CCc1ccc(-n2c(NC(=O)c3ccccc3)nc3ccc(S(=O)(=O)NC(C)C(C)C)cc32)cc1 (stereo not given)
inactive: growth inhibition [1] -4% | inhibition [2] 48% | inhibition [3] 0% | outcome [5] | outcome [6] | outcome [7] | outcome [8]
active: growth inhibition [4] 88%

N#Cc1ccc2c(c1)CCN(CCC1CCC(NC(=O)c3cccc(-c4ccc(F)cc4)c3)CC1)CC2 (stereo not given)
active: growth inhibition [4] 92%
inactive: growth inhibition [1] 10% | inhibition [2] 32% | inhibition [3] -3% | outcome [5] | outcome [6] | outcome [7] | outcome [8]

COc1cccc(CNC(=O)c2cc(CNCc3ccccc3)ccc2-c2cccc(CNCc3ccc(-c4ccccc4)cc3)c2)c1
inactive: growth inhibition [1] 15% | inhibition [2] 22% | inhibition [3] 8% | outcome [5] | outcome [6] | outcome [7] | outcome [8]
active: growth inhibition [4] 95%

CCOc1ccc2c(NN=Cc3cc(OC)c(OC)cc3OC)cc(C)nc2c1
active: growth inhibition [1] 97% | growth inhibition [4] 101%
inactive: inhibition [2] 24% | inhibition [3] 4% | outcome [5] | outcome [6] | outcome [7] | outcome [8]

O=C1C(C2CCC(c3ccc(Cl)cc3)CC2)=C2OCC3COC2(O3)c2ccccc21 (stereo not given)
inactive: inhibition [2] 7% | inhibition [3] -2% | outcome [5] | outcome [6] | outcome [7] | outcome [8]
active: growth inhibition [1] 97% | growth inhibition [4] 98%

Oc1ccc(CCNc2nc(NCc3cccc(OCc4cccc(F)c4)c3)nc(N3CCNCC3)n2)cc1
active: growth inhibition [4] 86%
inactive: growth inhibition [1] -7% | inhibition [2] 27% | inhibition [3] -3% | outcome [5] | outcome [6] | outcome [7] | outcome [8]

Oc1ccc2nc(NCCCc3ccccc3)nc(NCCc3ccccc3)c2c1
active: growth inhibition [1] 88% | growth inhibition [4] 99%
inactive: inhibition [2] 31% | inhibition [3] -3% | outcome [5] | outcome [6] | outcome [7] | outcome [8]

CS(=O)(=O)c1ccc(CCNCc2ccc(-c3ccc(CN(C(=O)C4CCCC4)C4CCN(Cc5ccccc5)CC4)cc3)nc2)cc1
active: growth inhibition [4] 91%
inactive: growth inhibition [1] 20% | inhibition [2] 24% | inhibition [3] -6% | outcome [5] | outcome [6] | outcome [7] | outcome [8]

CS(=O)(=O)Nc1ccc2c(C3CCN(CCC4CCN(C(=O)/C=C/c5ccc(Cl)c(Cl)c5)CC4)CC3)c[nH]c2c1
inactive: inhibition [2] 35% | inhibition [3] -3% | outcome [5] | outcome [6] | outcome [7] | outcome [8]
active: growth inhibition [1] 63% | growth inhibition [4] 99%

CC1CN(Cc2ccc(C#N)cc2)CCN1c1ccc(NC(=O)c2cccs2)cc1 (stereo not given)
inactive: inhibition [2] 8% | inhibition [3] 2% | outcome [5] | outcome [6] | outcome [7] | outcome [8]
active: growth inhibition [1] 89% | growth inhibition [4] 93%

CC(C)CCC[C@@H]([C@@H](CC1CCCCC1)C(=O)N[C@@H](CCCCNC(=O)OCc1ccccc1)C(=O)Nc1nccs1)N(O)C=O
active: growth inhibition [1] 90% | growth inhibition [4] 98%
inactive: inhibition [2] -4% | inhibition [3] 3% | outcome [5] | outcome [6] | outcome [7] | outcome [8]

CN(C)c1ccc(-c2csc(C(=O)NC3CCN(Cc4ccc(C(C)(C)C)cc4)C3)c2)cc1 (stereo not given)
inactive: inhibition [2] 26% | inhibition [3] -1% | outcome [5] | outcome [6] | outcome [7] | outcome [8]
active: growth inhibition [1] 50% | growth inhibition [4] 99%

O=C(NCCCN1CCN(c2cccc(Cl)c2)CC1)c1ccc(-c2nc3cc(Cl)c(Cl)cc3[nH]2)cc1
active: growth inhibition [1] 95% | growth inhibition [4] 98%
inactive: inhibition [2] 3% | inhibition [3] -1% | outcome [5] | outcome [6] | outcome [7] | outcome [8]

Fc1ccc2nc(-c3cccc(-c4ccc(CNCCN5CCNCC5)cc4)c3)[nH]c2c1
inactive: growth inhibition [1] -3% | inhibition [2] 9% | inhibition [3] -2% | outcome [5] | outcome [6] | outcome [7] | outcome [8]
active: growth inhibition [4] 90%

CCCCN1CCN(c2cc(NS(=O)(=O)c3ccc(C(=O)Nc4ccc(C(F)(F)F)cc4)cc3)ccc2OC)CC1
inactive: growth inhibition [1] 20% | inhibition [2] 17% | inhibition [3] -3% | outcome [5] | outcome [6] | outcome [7] | outcome [8]
active: growth inhibition [4] 99%

N#Cc1cccc(Nc2cc(C(F)(F)F)nc(Nc3ccccc3)n2)c1
active: growth inhibition [4] 92%
inactive: growth inhibition [1] 17% | inhibition [2] 7% | inhibition [3] 5% | outcome [5] | outcome [6] | outcome [7] | outcome [8]

CN1CCCC1CNS(=O)(=O)c1ccc(C(=O)NCC2CC2)cc1 (stereo not given)
inactive: growth inhibition [1] -7% | inhibition [2] 17% | inhibition [3] -1% | outcome [5] | outcome [6] | outcome [7] | outcome [8]
active: growth inhibition [4] 91%

CC(C)C[C@H](NC(=O)c1cc(-c2ccc(F)cc2)no1)C(=O)O (tested in a mixture with another compound)
active: growth inhibition [4] 82%
inactive: growth inhibition [1] 4% | inhibition [2] 7% | inhibition [3] -2% | outcome [5] | outcome [6] | outcome [7] | outcome [8]

O=C(Cn1c(CCc2cccc(F)c2F)nc(=O)c2cccnc21)N(Cc1ccc(-c2ccc(C(F)(F)F)cc2)cc1)C1CCN(C2CCOCC2)CC1
active: growth inhibition [1] 67% | inhibition [2] 100% | growth inhibition [4] 94%
inactive: inhibition [3] 1% | outcome [5] | outcome [6] | outcome [7] | outcome [8]

CCNc1cc(C)nc(Nc2ccc(NC(=O)C3CCCC3)cc2)n1
inactive: inhibition [2] 13% | inhibition [3] 0% | outcome [5] | outcome [6] | outcome [7] | outcome [8]
active: growth inhibition [1] 69% | growth inhibition [4] 99%

CCOc1ccc2nc(C)cc(NN=Cc3cccc([N+](=O)[O-])c3)c2c1
active: growth inhibition [1] 93% | growth inhibition [4] 101%
inactive: inhibition [2] 7% | inhibition [3] 0% | outcome [5] | outcome [6] | outcome [7] | outcome [8]

COc1ccc2ncc(F)c([C@@H](O)CN3CCC(NCc4cc(C#N)c5c(c4)CCO5)CC3)c2n1
active: growth inhibition [1] 50% | growth inhibition [4] 92%
inactive: inhibition [2] 15% | inhibition [3] 4% | outcome [5] | outcome [6] | outcome [7] | outcome [8]

Cc1nc(N)nc(N)c1OCCCCOc1ccccc1
active: inhibition [2] 62% | growth inhibition [4] 94%
inactive: growth inhibition [1] 4% | inhibition [3] -1% | outcome [5] | outcome [6] | outcome [7] | outcome [8]

CCCNCc1ccc(-c2ccc(CN(Cc3cnc(C)cn3)C(=O)/C=C/c3ccccc3C)cc2)nc1
active: growth inhibition [4] 95%
inactive: growth inhibition [1] 15% | inhibition [2] 7% | inhibition [3] 5% | outcome [5] | outcome [6] | outcome [7] | outcome [8]
